# Results as given in PubChem BioAssay.
# The source made the active and inactive calls.
# Tests used:
# [1] = E. coli DRC41 culture turbidity changes, primary screen, E. coli filamentation inducer project, strain DRC41, OD650, 48 h (AID 1152);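 further: E. coli MC1000 strain DRC41 lacking acrAB efflux pump and sulA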; conditions: E. coli DRC41 (acrAB sulA), higher = more signal, called active from +8 up or from −8 down
# [2] = small-molecule binders of probe aLefty1, primary screen, biochemical, small-molecule microarray, 635/667 nm fluorescence (AID 1153); conditions: higher = more signal;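 further: score merges spot fluorescence with signal-to-noise ratio from the scanned slide images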
# [3] = PSAC antagonists in infected red cells, primary screen, cell-based, P. falciparum Indochina, OD700, 1 h (AID 1154); conditions: P. falciparum Indochina infected RBC osmotic lysis, higher = more signal, called active from +8 up or from −8 down
# [4] = PSAC antagonists in infected red cells, primary screen, cell-based, P. falciparum Indochina, OD700, 2 h (AID 1155);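 further: lysis reports solute entry through the parasite surface anion channel PSAC; channel blockers reduce lysis of infected cells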; conditions: P. falciparum Indochina infected erythrocytes, osmotic lysis OD700; higher = more signal, called active from +8 up or from −8 down
# [5] = osmotic lysis modulators in infected erythrocytes, primary screen, PSAC antagonist project, cell-based, P. falciparum Indochina, OD700, 3 h (AID 1156); conditions: higher = more signal, called active from +8 up or from −8 down
# [6] = PSAC antagonists in infected red cells, primary screen, cell-based, P. falciparum Indochina, OD700, 18 h (AID 1157); conditions: P. falciparum Indochina infected erythrocytes, osmotic lysis OD700, 18 h; higher = more signal, called active from +8 up or from −8 down
# [7] = modulators of S6 phosphorylation in cells, primary screen, cell-based, A549, cytoblot, luminescence, serum-stimulated (AID 1158); conditions: A549 phospho-S6 cytoblot, 5 h, higher = more signal;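 further: serum-stimulated A549 lung adenocarcinoma cells; signal is phosphorylated S6 detected by cytoblot immunostaining with HRP secondary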
# [8] = target: NADPH oxidase 2 (Homo sapiens) (UniProt P04839); test: NOX2-dependent H2O2 signal modulators, primary screen, NOX inhibitor project, cell-based, HEK293-NOX2, PMA-stimulated, Amplex Red fluorescence (AID 1159); conditions: 45 min, higher = more signal, called active from +8 up or from −8 down; further: test concentration not given here
# [9] = target: NADPH oxidase 4 (Homo sapiens) (UniProt Q9NPH5); test: NOX4-dependent H2O2 signal modulators, primary screen, NOX inhibitor project, cell-based, HEK293-NOX4, tetracycline-induced, Amplex Red fluorescence (AID 1160); conditions: 45 min, higher = more signal, called active from +8 up or from −8 down
# [10] = target: NADPH oxidase 5 (Homo sapiens) (UniProt Q96PH1); test: NOX5-dependent H2O2 signal modulators, primary screen, NOX inhibitor project, cell-based, HEK293-NOX5, Amplex Red fluorescence (AID 1161); conditions: HEK293-NOX5, ionomycin, 45 min, higher = more signal
# NADPH oxidase 5 (Homo sapiens), sequence (Q96PH1 whole entry, looked up): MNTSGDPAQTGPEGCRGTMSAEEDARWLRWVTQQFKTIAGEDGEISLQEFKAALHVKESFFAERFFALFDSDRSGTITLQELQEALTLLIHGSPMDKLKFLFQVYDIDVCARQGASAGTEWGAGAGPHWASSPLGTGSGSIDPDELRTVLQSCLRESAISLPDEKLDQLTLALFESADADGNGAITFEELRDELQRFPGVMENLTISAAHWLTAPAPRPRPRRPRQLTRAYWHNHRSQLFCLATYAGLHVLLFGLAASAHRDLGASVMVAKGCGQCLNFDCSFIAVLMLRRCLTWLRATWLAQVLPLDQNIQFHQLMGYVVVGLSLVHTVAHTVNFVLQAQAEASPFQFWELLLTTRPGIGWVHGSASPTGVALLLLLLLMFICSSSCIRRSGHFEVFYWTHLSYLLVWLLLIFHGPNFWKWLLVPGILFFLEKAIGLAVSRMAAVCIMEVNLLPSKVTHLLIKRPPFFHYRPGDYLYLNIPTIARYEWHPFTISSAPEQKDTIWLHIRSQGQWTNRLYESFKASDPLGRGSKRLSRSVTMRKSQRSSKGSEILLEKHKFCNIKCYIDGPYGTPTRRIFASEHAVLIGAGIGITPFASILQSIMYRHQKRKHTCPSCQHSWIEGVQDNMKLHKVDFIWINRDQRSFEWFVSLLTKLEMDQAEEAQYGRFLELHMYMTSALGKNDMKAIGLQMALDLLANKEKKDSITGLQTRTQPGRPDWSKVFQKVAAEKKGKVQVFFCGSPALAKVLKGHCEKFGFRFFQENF
# NADPH oxidase 2 (Homo sapiens), sequence (P04839 whole entry, looked up): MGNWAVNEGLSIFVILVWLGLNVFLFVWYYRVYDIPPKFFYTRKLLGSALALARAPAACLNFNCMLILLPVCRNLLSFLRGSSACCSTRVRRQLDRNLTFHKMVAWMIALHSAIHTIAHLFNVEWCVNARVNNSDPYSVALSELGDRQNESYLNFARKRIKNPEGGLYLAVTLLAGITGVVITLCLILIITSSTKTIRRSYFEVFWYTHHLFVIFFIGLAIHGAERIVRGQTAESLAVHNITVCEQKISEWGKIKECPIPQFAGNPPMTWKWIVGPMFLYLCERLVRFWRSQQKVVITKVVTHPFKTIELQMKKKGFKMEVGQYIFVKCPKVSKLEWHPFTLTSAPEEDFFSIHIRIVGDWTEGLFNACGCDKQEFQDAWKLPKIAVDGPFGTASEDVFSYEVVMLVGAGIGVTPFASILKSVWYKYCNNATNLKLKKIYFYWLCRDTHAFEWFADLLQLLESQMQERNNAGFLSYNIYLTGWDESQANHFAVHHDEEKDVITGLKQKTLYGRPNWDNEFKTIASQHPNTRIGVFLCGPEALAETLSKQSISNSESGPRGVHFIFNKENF
# NADPH oxidase 4 (Homo sapiens), sequence (Q9NPH5 whole entry, looked up): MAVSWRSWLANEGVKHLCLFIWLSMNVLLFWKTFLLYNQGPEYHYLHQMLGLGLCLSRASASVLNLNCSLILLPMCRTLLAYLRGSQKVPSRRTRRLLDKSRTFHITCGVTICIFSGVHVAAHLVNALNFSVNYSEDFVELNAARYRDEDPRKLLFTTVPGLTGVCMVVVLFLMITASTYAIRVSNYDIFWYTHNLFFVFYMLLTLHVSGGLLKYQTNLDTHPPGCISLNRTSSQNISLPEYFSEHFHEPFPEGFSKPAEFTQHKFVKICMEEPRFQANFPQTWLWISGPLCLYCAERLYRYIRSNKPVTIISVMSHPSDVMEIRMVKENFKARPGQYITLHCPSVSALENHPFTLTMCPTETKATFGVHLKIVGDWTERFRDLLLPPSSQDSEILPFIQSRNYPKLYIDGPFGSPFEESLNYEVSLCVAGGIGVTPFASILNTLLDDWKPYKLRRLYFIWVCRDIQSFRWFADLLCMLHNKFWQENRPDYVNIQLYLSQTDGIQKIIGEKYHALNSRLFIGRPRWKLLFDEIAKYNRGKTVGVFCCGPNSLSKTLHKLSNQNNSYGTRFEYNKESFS
Structure (SMILES),z-score [1],composite z-score [2],z-score [3],z-score [4],z-score [5],z-score [6],z-score [7],z-score [8],z-score [9],z-score [10]
CC1CC/C=C\[C@H]2OC34C=CCN(CCN5CCOCC5)C(=O)[C@H]3N(CCO)C(=O)[C@@H]4C2C(=O)O1 (stereo not given in full),0.413 (inactive),0.213,3.04 (inactive),0.397 (inactive),-0.174 (inactive),0.38 (inactive),-0.0354,0.994 (inactive),0.221 (inactive),2.07
O=C(CS)NCCCCCCNC(=O)[C@@H]1C[C@@H]2C(=O)N3CCC[C@H]3C(=O)N2[C@@H]1c1cccc(OCCO)c1,1.89 (inactive),0.113,2.94 (inactive),-0.677 (inactive),1.94 (inactive),-1.78 (inactive),2.09,1.17 (inactive),0.87 (inactive),0.222
C=C(CCCC)C(=O)CC[C@@H](OC(=O)c1ccccc1-c1ccccc1C(=O)O)c1cccc(OCCO)c1,-0.397 (inactive),-0.168,22.3 (active),4.27 (inactive),1.11 (inactive),0.896 (inactive),-0.348,2.86 (inactive),-0.351 (inactive),-1.08
[N-]=[N+]=Nc1ccccc1C[C@]1(C(=O)NCc2ccccc2)N=C(c2ccc(OCCCO)cc2)O[C@H]1c1ccccc1,0.383 (inactive),0.394,17.6 (active),3.08 (inactive),1.14 (inactive),0.786 (inactive),-0.16,-0.172 (inactive),1.45 (inactive),1.03
C=CC[C@@]12N=C(c3ccc(OCCCO)cc3)O[C@@H]1c1ccccc1N(CCS(=O)(=O)c1ccccc1)C2=O,-0.309 (inactive),0.199,33.3 (active),28.5 (active),3.7 (inactive),8.56 (active),0.766,-1.55 (inactive),0.599 (inactive),-1.91
Cc1ccc(S[C@]2(C(=O)NC(C)C)CC(=O)N(C3Cc4ccccc4C3)[C@@H]2c2ccc(CO)cc2I)cc1,0.135 (inactive),-0.788,8.47 (active),1.39 (inactive),1.67 (inactive),0.13 (inactive),-0.086,1.87 (inactive),-1.89 (inactive),1.23
